Experimental findings from PubChem BioAssay are described below.

Unmarked numbers belong to inactive results. Calls of active or inactive are those of the source.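 How the source made its calls, unless noted: active means compounds that lower survival of HCT116 colon cancer cells in the luminescence readout, no numeric limit stated; inactive means the rest.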

Experiment [1] is described as follows: stimulators of insulin release from INS-1E, primary screen, cell-based, 5 mM glucose, NPC library (AID 1117329;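 active means compound raises insulin release from rat beta cells at 5 mM glucose, no numeric limit stated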). The settings on record: rat INS-1E insulin secretion, at 10 µM, hits give high values.
A short description of experiment [2]: growth inhibition of GSK3B-pretreated HCT116 cells – cell-based, CellTiter-Glo, 0.2 to 20 µM (AID 1117336;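 active means compounds lowering colon cancer cell viability after pretreatment blocking the GSK3B kinase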). The settings on record: HCT116 viability after GSK3B inhibitor, at 20 µM, hits give high values. For orientation: ATP-based viability assays read luminescence as a measure of living cells.
Experiment [3] in a line: inhibition of endothelial tube formation, primary screen, imaging, VEGF stimulated, CD31 staining, tube area, NPC library (AID 1117340;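 active means compound that reduces growth-factor-driven endothelial tube area in a mixed cell culture, no cutoff stated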). As to conditions: VEGF-stimulated ADSC/ECFC co-culture, at 10 µM, hits give high values.
A short description of experiment [4]: glucagon-like peptide 1 release enhancers, primary assay, NCI-H716 cell line, NPC library (AID 1117341;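 active means compound raises GLP1 secretion from the human gut endocrine cells, with no numeric limit stated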). The settings on record: NCI-H716 cells, at 10 µM, hits give high values.
The nature of experiment [5]: HCT116 colon cancer cell growth inhibition, primary screen, CellTiter-Glo luminescence, NPC library (AID 1117342). The settings on record: at 20 µM (top of the series).
The nature of experiment [6]: CellTiter-Glo luminescent readout of SW480 viability loss, NPC library primary (AID 1117343;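 active means compounds that lower viability of the colon cancer cells in the luminescence readout, with no numeric limit stated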). As to conditions: CellTiter-Glo luminescence; at 20 µM (top of the series).
Experiment [7] is described as follows: decreased DLD-1 cellular survival, CellTiter-Glo luminescent readout, NPC compound collection, primary HTS (AID 1117346;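 active means compounds that lower survival of DLD-1 colon cancer cells in the luminescence readout, no cutoff given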). The settings on record: DLD-1 viability, CellTiter-Glo luminescence; at 20 µM (top of the series).
The target in experiment [8] is 6-phosphogluconate dehydrogenase, decarboxylating (Homo sapiens) (UniProt P52209). The experiment in a line: 6PGD enzyme inhibitors, primary screen, biochemical, human, recombinant enzyme, NADPH absorbance (AID 1159550;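 active means at least 20% inhibition of 6-phosphogluconate dehydrogenase activity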). The settings on record: recombinant 6PGD, NADPH absorbance 341 nm; at 10 µM; hits give high values.
Sequence of 6-phosphogluconate dehydrogenase, decarboxylating (Homo sapiens) (P52209 whole entry, looked up): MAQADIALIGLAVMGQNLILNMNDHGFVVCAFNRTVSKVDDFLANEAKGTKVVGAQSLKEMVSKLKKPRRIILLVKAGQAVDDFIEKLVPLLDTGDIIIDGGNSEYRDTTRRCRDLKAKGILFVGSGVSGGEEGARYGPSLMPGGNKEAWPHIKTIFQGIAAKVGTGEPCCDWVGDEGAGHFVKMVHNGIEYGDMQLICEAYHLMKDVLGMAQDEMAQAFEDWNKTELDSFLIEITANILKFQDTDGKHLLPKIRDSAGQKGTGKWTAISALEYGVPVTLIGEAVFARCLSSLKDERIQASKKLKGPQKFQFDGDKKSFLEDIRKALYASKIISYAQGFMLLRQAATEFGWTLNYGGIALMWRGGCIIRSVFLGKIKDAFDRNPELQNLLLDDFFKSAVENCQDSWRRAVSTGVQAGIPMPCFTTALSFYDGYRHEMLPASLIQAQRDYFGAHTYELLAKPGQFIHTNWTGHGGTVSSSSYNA

Turning to `NC/C=C/C(=O)O`, the insulin secretion stimulation in experiment [1] is 1.5%. Moreover, the viability decrease in experiment [2] is -42.3%. Also, the tube area decrease in experiment [3] was -0.5%. Further, in experiment [4], the GLP1 secretion stimulation was -2.6%. For the same compound, in experiment [5], the inhibition of viability is 3.67%. Also, the viability decrease (inhibition) was 11.1% in experiment [6] and -6.3% in experiment [7]. The inhibition in experiment [8] is 0.304%.
For the compound `Cc1cc2nc3c(=O)[nH]c(=O)nc-3n(C[C@H](O)[C@H](O)[C@H](O)CO)c2cc1C`, the insulin secretion stimulation in experiment [1] is 0.9%. The viability decrease in experiment [2] was -45.7%. In addition, in experiment [3], the tube area decrease was 36.1%. Besides, the GLP1 secretion stimulation in experiment [4] was -0.4%. The inhibition of viability in experiment [5] is 0.1%. In addition, the viability decrease (inhibition) in experiment [6] was 11.1%; in experiment [7], -5.4%. The inhibition in experiment [8] was -2.13%.
Consider `O=C(Cn1ccnc1[N+](=O)[O-])NCCO`, for which the insulin secretion stimulation in experiment [1] was 2.3%. Further, the viability decrease in experiment [2] is -1.8%. In experiment [3], the tube area decrease was 2.6%. In addition, in experiment [4], the GLP1 secretion stimulation was -2.9%. For the same compound, in experiment [5], the inhibition of viability is 19.2%. In addition, the results for the viability decrease (inhibition) in experiment [6] and in experiment [7] were 6.3% and -0.6%, respectively. For the same compound, in experiment [8], the inhibition was -6.85%.
On to `CCOC(=O)OC(C)OC(=O)[C@@H]1N2C(=O)[C@@H](NC(=O)[C@H](N)c3ccccc3)[C@H]2SC1(C)C` (some centres undefined), for which, in experiment [1], the insulin secretion stimulation was 0.3%. Moreover, in experiment [2], the viability decrease was -28.2%. In experiment [3], the tube area decrease is 5.9%. In addition, in experiment [4], the GLP1 secretion stimulation is -3.1%. Also, the inhibition of viability in experiment [5] was -1.7%. Besides, the viability decrease (inhibition) in experiment [6] is -35.9%; in experiment [7], -10.2%. Moreover, the inhibition in experiment [8] is -1.65%.
For the compound `CC(=O)Oc1c(C)c(C)c2c(c1C)CC[C@@](C)(CCC[C@H](C)CCC[C@H](C)CCCC(C)C)O2`, the insulin secretion stimulation in experiment [1] was 0.3%. Further, the viability decrease in experiment [2] was -9.9%. Also, the tube area decrease in experiment [3] was -15.2%. Further, the GLP1 secretion stimulation in experiment [4] was 1.2%. For the same compound, in experiment [5], the inhibition of viability is 1.13%. The viability decrease (inhibition) is -13.6% in experiment [6] and -19.7% in experiment [7]. The inhibition in experiment [8] was 14%.
As for `O=c1[nH]cnc2c1ncn2[C@@H]1O[C@H](CO)[C@@H](O)[C@H]1O`, the insulin secretion stimulation in experiment [1] is -0.1%. The viability decrease in experiment [2] was -12.4%. For the same compound, in experiment [3], the tube area decrease was 2.1%. Also, in experiment [4], the GLP1 secretion stimulation was 0.9%. Besides, the inhibition of viability in experiment [5] was -0.1%. In addition, the viability decrease (inhibition) is -39.7% in experiment [6] and -12.5% in experiment [7]. Further, the inhibition in experiment [8] is -10.6%.
As for `CC1=C(C(=O)O)N2C(=O)[C@@H](NC(=O)[C@H](N)c3ccc(O)cc3)[C@H]2SC1`, the insulin secretion stimulation in experiment [1] is -0.5%. Besides, in experiment [2], the viability decrease is -2.2%. The tube area decrease in experiment [3] is -4.7%. Further, the GLP1 secretion stimulation in experiment [4] is -0.3%. Moreover, the inhibition of viability in experiment [5] was 7.3%. Besides, the viability decrease (inhibition) is 7.8% in experiment [6] and 7.3% in experiment [7]. For the same compound, the inhibition in experiment [8] was -1.37%.
With `CC[N+](C)(C)Cc1ccccc1Br`, in experiment [1], the insulin secretion stimulation was 2.5%. The viability decrease in experiment [2] is -18.7%. Moreover, the tube area decrease in experiment [3] was 10%. Further, the GLP1 secretion stimulation in experiment [4] is -3%. Also, in experiment [5], the inhibition of viability was 27.2%. The viability decrease (inhibition) in experiment [6] was -1.6% (active); in experiment [7] it was 10.8%. Also, the inhibition in experiment [8] was -1.68%.
On to `C[C@@H]1CC[C@@]2(OC1)O[C@H]1C[C@H]3[C@@H]4CC[C@H]5C[C@@H](O)CC[C@]5(C)[C@H]4CC(=O)[C@]3(C)[C@H]1[C@@H]2C`, for which, in experiment [1], the insulin secretion stimulation was 3.2%. In addition, the viability decrease in experiment [2] is 13.4%. Besides, the tube area decrease in experiment [3] was -13.1%. The GLP1 secretion stimulation in experiment [4] was -3.1%. Besides, the inhibition of viability in experiment [5] was 4.27%. Moreover, the viability decrease (inhibition) in experiment [6] is 7.5%; in experiment [7] it was 3.7%. In experiment [8], the inhibition was 14.9%.
On to `CC(=O)OCC(=O)[C@@]1(O)[C@H](C)C[C@H]2[C@@H]3CCC4=CC(=O)C=C[C@]4(C)[C@@]3(F)[C@@H](O)C[C@@]21C`, for which the insulin secretion stimulation in experiment [1] was 0.55%. For the same compound, the viability decrease in experiment [2] is 10.3%. Moreover, the tube area decrease in experiment [3] was -13.1%. Further, the GLP1 secretion stimulation in experiment [4] is 4%. Besides, the inhibition of viability in experiment [5] was 7.2%. Moreover, the results for the viability decrease (inhibition) in experiment [6] and in experiment [7] were 32.2% and -4.9%, respectively. Also, the inhibition in experiment [8] was -7.66%.
With `CC(=O)OCC(=O)[C@H]1CC[C@H]2[C@@H]3CCC4=CC(=O)CC[C@]4(C)[C@H]3CC[C@]12C`, the insulin secretion stimulation in experiment [1] is 0.3%. Besides, the viability decrease in experiment [2] was 0.8%. Also, the tube area decrease in experiment [3] is -2.5%. In experiment [4], the GLP1 secretion stimulation was -0.6%. Besides, the inhibition of viability in experiment [5] was 34.5%. Moreover, the viability decrease (inhibition) is 1.2% in experiment [6] and -9.6% in experiment [7]. Moreover, the inhibition in experiment [8] is 2.51%.
For `C[C@@H]1C[C@H]2[C@@H]3CCC4=CC(=O)C=C[C@]4(C)[C@@]3(F)[C@@H](O)C[C@]2(C)[C@H]1C(=O)CO`, the insulin secretion stimulation in experiment [1] was 7.5%. In addition, the viability decrease in experiment [2] was -14.3%. In experiment [3], the tube area decrease was 6.7%. For the same compound, the GLP1 secretion stimulation in experiment [4] is -0.7%. Besides, the inhibition of viability in experiment [5] is 9.7%. Further, the viability decrease (inhibition) in experiment [6] was 3.5%; in experiment [7], -5%.
On to `COc1cc(N)c(Cl)cc1C(=O)NC1CCN(Cc2ccccc2)CC1`, for which, in experiment [1], the insulin secretion stimulation is 9.3%. In experiment [2], the viability decrease is -6.7%. Further, the tube area decrease in experiment [3] is 5.3%. Further, the GLP1 secretion stimulation in experiment [4] was -0.7%. Also, the inhibition of viability in experiment [5] was 38.2%. In addition, the viability decrease (inhibition) in experiment [6] is 26.2%; in experiment [7], 6.4%. In addition, the inhibition in experiment [8] was -7.99%.
Regarding `O=C(O)CCCC[C@@H]1SC[C@@H]2NC(=O)N[C@@H]21`, the insulin secretion stimulation in experiment [1] was -0.9%. For the same compound, the viability decrease in experiment [2] was -1.65%. In addition, the tube area decrease in experiment [3] is -24.1%. In experiment [4], the GLP1 secretion stimulation was 1.6%. Further, in experiment [5], the inhibition of viability is -15%. Also, the viability decrease (inhibition) in experiment [6] was 33.7%; in experiment [7], 4.5%. The inhibition in experiment [8] was 12.7%.
As for `CC1(C)O[C@@H]2C[C@H]3[C@@H]4C[C@H](F)C5=CC(=O)CC[C@]5(C)[C@H]4[C@@H](O)C[C@]3(C)[C@]2(C(=O)CO)O1`, in experiment [1], the insulin secretion stimulation was 6.1%. Also, the viability decrease in experiment [2] was 0.8%. Also, in experiment [3], the tube area decrease is -40.9%. The GLP1 secretion stimulation in experiment [4] is 1.2%. Also, the inhibition of viability in experiment [5] is 0.1%. In addition, the viability decrease (inhibition) in experiment [6] was -2.1%; in experiment [7] it was -16.6%. Further, in experiment [8], the inhibition is 8.44%.
Turning to `C[C@@H]1C[C@H]2[C@@H]3C[C@H](F)C4=CC(=O)C(Cl)=C[C@]4(C)[C@@]3(F)[C@@H](O)C[C@]2(C)[C@@]1(O)C(=O)CO`, the insulin secretion stimulation in experiment [1] is -0.6%. Besides, in experiment [2], the viability decrease is 6.2%. Further, the tube area decrease in experiment [3] is -1.8%. Besides, the GLP1 secretion stimulation in experiment [4] was 4.6%. Further, the inhibition of viability in experiment [5] is 33.1%. Besides, the figures for the viability decrease (inhibition) in experiment [6] and in experiment [7] were 12% and 8.3%, respectively.
In the case of `C=CC(N)CCC(=O)O` (centres undefined), the insulin secretion stimulation in experiment [1] is 1.4%. For the same compound, the viability decrease in experiment [2] was -25.5%. Further, the tube area decrease in experiment [3] is -14.9%. Further, in experiment [4], the GLP1 secretion stimulation was -0.9%. For the same compound, in experiment [5], the inhibition of viability was 10.9%. In addition, the viability decrease (inhibition) was -15.3% in experiment [6] and -6.8% in experiment [7]. The inhibition in experiment [8] is -0.693%.

One may read the inhibition as the drop in the measured response relative to a control, in per cent.
